A selection: hits, their analogues and other compounds. The true share with any hit is near 4.6%.
TRHR PAM = qHTS for Small Molecule Agonists and Allosteric Enhancers of Human TRH Receptor: Primary Screen for Enhancers; enhancement, % at 2 µM; Thyrotropin-releasing hormone receptor (Homo sapiens), P34981; TRHR cells, fluo-8 calcium fluorescence, EC20 TRH enhancement; 360,000 compounds, 0.66% hits; in the data active = enhancement above about 30%; note: 0% is about no effect
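TRHR-expressing cells loaded with fluo-8 calcium dye were read kinetically (ex 480/em 530) during compound addition, then stimulated with an EC20 of TRH (10 nM final). Enhancement of the Gq-mediated intracellular calcium response was scored.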
D1 PAM = Potentiators of Human D1 Dopamine Receptor: qHTS | HEK293 TREx D1 cells, calcium flux, dopamine EC20 potentiation | AID 504651, 2011 | 360,000 compounds, 0.036% hits | potentiation, % at 10 µM; in the data active = potentiation above about 30%; note: 0% is about no effect
Target sequence (P21728 whole entry, looked up): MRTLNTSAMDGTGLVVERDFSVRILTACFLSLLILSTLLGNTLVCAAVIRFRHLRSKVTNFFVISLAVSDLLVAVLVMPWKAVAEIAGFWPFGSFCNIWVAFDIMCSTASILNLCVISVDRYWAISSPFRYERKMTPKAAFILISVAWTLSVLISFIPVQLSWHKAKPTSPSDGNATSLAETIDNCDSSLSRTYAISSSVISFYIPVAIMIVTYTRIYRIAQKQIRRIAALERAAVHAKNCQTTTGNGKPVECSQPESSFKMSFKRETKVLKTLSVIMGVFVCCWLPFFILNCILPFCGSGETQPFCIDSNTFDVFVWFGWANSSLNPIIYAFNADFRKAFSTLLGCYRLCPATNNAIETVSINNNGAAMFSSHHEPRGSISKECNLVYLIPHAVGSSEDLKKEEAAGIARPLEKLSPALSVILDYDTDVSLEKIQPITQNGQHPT
D1 agonist = Allosteric Agonists of the Human D1 Dopamine Receptor: qHTS; activation, % at 2 µM; AID 504660, 2011; D(1A) dopamine receptor (Homo sapiens), P21728; 360,000 compounds, 1% hits; HEK293 T-REx D1 cells, calcium flux, agonist mode; note: 0% is about no effect
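Inducible HEK293 T-REx D1 cells, force-coupled to calcium signalling, were plated at 4000 cells/well with tetracycline and held overnight at 30 C. After no-wash calcium dye loading, compound-evoked calcium rise over 180 s flagged agonists.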
D1 antag = Antagonist of Human D 1 Dopamine Receptor: qHTS; D(1A) dopamine receptor (Homo sapiens), P21728; HEK293 TREx D1 cells, calcium flux, dopamine EC80; active compounds read low; activity change, negative = inhibition, % at 10 µM; 360,000 compounds, 3.2% hits; in the data active = activity change below about -30%; note: % is set by controls: 0 for no effect and ±100 for the full control effect
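Antagonism measured as reduced calcium response to an EC80 dopamine addition following 180 s compound pre-read; cells were inducible HEK293 Trex D1 plated overnight at 30 C, read kinetically at 1 cycle/sec.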
TRHR ag = qHTS for Small Molecule Agonists and Allosteric Enhancers of Human TRH Receptor: Primary Screen for Agonists; TRHR cells, calcium flux fluo-8, FDSS agonist mode; activation, % at 2 µM; 360,000 compounds, 0.18% hits; note: 0% is about no effect
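In this calcium-flux screen, cells bearing human TRHR are dye-loaded with fluo-8, baselined for 10 cycles, then exposed to library compounds; positive kinetic calcium responses during the agonist phase mark hits, with TRH as control.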
* hit, by the source's call; x = not tested or not shown; ! = not confirmed by another sample. Cut-off read from the data, not from the text of the source, unless noted: active = activation above about 30%; inactive = the rest.

SMILES	TRHR PAM	D1 PAM	D1 agonist	D1 antag	TRHR ag
O=C(Cn1c(=O)n(Cc2ccco2)c(=O)c2ccc(C(=O)NC3CCCC3)cc21)Nc1ccc(F)cc1	-2.8	2.2	-0.5	7.4	0.3
Cc1cccc(NC(=O)CSc2nc(C)c(Cc3ccccc3)c(=O)[nH]2)c1C	-4.2	-5.9	1.1	-31.4*!	-0.8
CCN1CCN(c2ccc(S(=O)(=O)N3CCCCC3)cc2NC(=O)Cc2ccc(OC)cc2)CC1	-3.2	-4.0	44.4*	-31.1*	1.9
CCn1c(=N)n(CC(O)COc2ccccc2)c2ccccc21 (stereo unspecified)	3.6	-1.9	3.8	9.4	-0.1
N#Cc1ccc(Sc2ccccn2)c([N+](=O)[O-])c1	2.1	-1.9	4.5	-59.9*	0.7
Cc1cc(C(=O)CN2C(=O)NC(C)(CC(C)C)C2=O)c(C)n1-c1ccc2c(c1)OCO2 (stereo unspecified)	-6.2	-3.9	4.7	-45.5*	0.1
CCOc1ccc(OCc2ccc(C(=O)OCc3ccccn3)o2)cc1	1.3	-10.1	32.0*	-23.5	0.1
Cc1ccccc1CN1CCN(CC(=O)NCCCN2CCN(c3ccc(F)cc3)CC2)C1=O	-11.4	-11.8	24.1	-65.4*	1.1
Nc1nc(CSc2nnnn2-c2ccccc2)nc(N2CCCc3ccccc32)n1	1.5	-2.5	4.8	-12.8	1.3
Cn1ccc(C(=O)Oc2ccc(C(=O)Nc3ccc(F)cc3F)cc2)n1	-4.2	-2.6	12.3	-43.8*	0.5
Nc1[nH]n2c(=O)cc(-c3ccccc3)nc2c1N=Nc1ccccc1	-4.3	-14.9	2.1	-37.9*	1.2
CN(C)c1ccc(/C=C/C(=O)c2cccc(Br)c2)cc1	-10.0	-10.7	771.9*	-75.2*	147.6*
Cc1[nH]c2ccc(-c3nnc(SCC(=O)c4ccc(F)cc4)o3)cc2c1C	5.4	-7.5	2.3	-40.1*	0.8
Cc1ccc(S(=O)(=O)N2CCC(C(=O)NCc3ccccc3CN3CCCC3)CC2)cc1C	0.9	-13.3	7.5	-35.3*	0.3
O=S(=O)(NCc1ccccc1Cl)c1ccc(-n2cnnn2)cc1	9.0	3.1	2.3	-7.8	-0.2
CCCNS(=O)(=O)c1cc(CN2C(=O)c3cccnc3C2=O)ccc1OC	1.5	-2.0	1.5	-11.6	-0.9
CCCCOc1ccc(CNC(=O)Cc2ccc(NC(=O)N3CCSc4ncccc43)cc2)cc1	4.3	-3.4	8.7	-25.1	-0.5
O=C(OCC(=O)N1CCN(Cc2ccccc2)CC1)c1cc(Cl)ccc1[N+](=O)[O-]	1.4	-8.0	0.5	-2.2	-0.1
CCCC(=O)Nc1cc(-c2nc3cccnc3s2)ccc1C	15.1	-3.4	49.1*	24.3	-0.4
Cc1cc(NC(=O)CN2CCC(O)CC2)nc2c1c(=O)oc1ccccc12	-1.4	-2.9	-0.4	6.2	0.4
COc1ccc(Cl)cc1C(=O)NCCN(C)C	5.5	-5.0	2.6	6.7	1.0
O=C(Nc1ccc(N=Nc2ccccc2)cc1)c1ccc(Cl)cc1Cl	-5.0	-0.4	-0.6	-38.0*	0.7
O=C(NCCOc1ccc(F)cc1)C1CCC(=O)N(CCN2CCOCC2)C1 (stereo unspecified)	-3.1	-4.9	-0.1	-53.0*	0.8
COc1ccc2cc(S(=O)(=O)NC3CC(C)(C)NC(C)(C)C3)ccc2c1	-2.9	-4.3	-0.5	-5.4	0.1
CSc1nnc(-c2sccc2-n2cccc2)o1	-0.4	0.2	-0.2	11.4	-0.3
SMILES	TRHR PAM	D1 PAM	D1 agonist	D1 antag	TRHR ag
N#CC1=C(SCC(=O)c2ccccc2)NC2=C(C(=O)CCC2)C1c1ccco1 (stereo unspecified)	-3.8	-10.7	13.6	-43.6*	-0.8
Cc1ccccc1NC(=O)C1CCN(S(=O)(=O)c2c(C)noc2/C=C/c2ccco2)CC1	-8.1	5.1	0.3	-32.9*	0.2
COc1ccc(C2C(C(=O)Nc3ccccc3OC)=C(C)Nc3c(C(=O)Nc4ccccc4)cnn32)c(OC)c1 (stereo unspecified)	-3.2	-3.8	6.1	0.1	-1.8
Cc1cccc(NC(=O)CSc2nc3c([nH]c4ccccc43)c(=O)n2-c2ccc(F)cc2)c1C	3.2	1.4	2.0	-32.5*	-0.6
Cc1ccc(Cn2nnc(C(=O)Nc3cccc(C)c3C)c2N)cc1	-5.9	-5.5	94.1*	-13.6	12.7
COC(=O)CN(C(=O)CSc1nnc(-c2cccc(OC)c2)o1)c1ccc(OC)cc1	5.5	2.6	2.8	0.4	-0.1
CC(=O)c1c(C)n(-c2ccc(Cl)cc2)c2ccc(O)cc12	38.9*	-0.4	2.6	-5.4	-0.3
CCn1c(=O)c2cc(C(=O)NC3CCC(C)CC3)sc2c2ccccc21 (stereo unspecified)	-7.8	2.7	4.2	14.1	0.2
Cc1ccc(NC(=O)C2CCCN2S(=O)(=O)c2ccc3nc(-c4ccccc4)[nH]c3c2)cc1C (stereo unspecified)	10.3	-3.8	-0.5	0.9	-0.3
CCOc1ccc(CCNc2ncnc3onc(C)c23)cc1OCC	-12.4	-4.6	26.1	-21.9	0.8
Brc1ccc(-c2cn3cc(Cc4ccccc4)sc3n2)cc1	-4.7	-2.4	-0.2	-9.2	-0.3
COc1cc(SC)ccc1C(=O)OCC(=O)NC(=O)NC(C)C	-27.0	-6.6	0.9	-66.2*	-0.2
O=C(CSc1ccncc1)Nc1ccc2ccccc2c1	-2.0	-8.7	13.5	-30.7*	-0.2
O=S(=O)(NCc1ccc(Cl)cc1)c1ccc2[nH]c3c(c2c1)CCCC3	5.5	-2.2	3.3	-4.9	-0.8
O=C(COc1ccc2c3c(c(=O)oc2c1)CCCC3)NCCN1CCOCC1	13.1	-3.0	1.5	-12.3	0.3
Cc1nnc(N2C(=O)C(O)=C(C(=O)c3ccco3)C2c2ccc(C(C)(C)C)cc2)s1 (stereo unspecified)	-1.9	-4.9	27.6	2.7	8.4
CC1(C)CC(=O)C(C(c2ccco2)C2C(=O)CC(C)(C)CC2=O)C(=O)C1	38.6*	-2.2	5.0	3.2	0.1
COc1ccc(-n2c(SCc3nc(-c4ccc(C)cc4)no3)nnc2-c2ccccc2)cc1	6.0	-0.2	4.1	4.0	0.8
CCCCN(C)CCNC(=O)c1ccc(Cn2c(=O)[nH]c3cc(OC)c(OC)cc3c2=O)cc1	-2.0	-0.2	-1.5	0.2	1.8
CCCc1nnc(NC(=O)c2cc3ccccc3o2)s1	-8.9	-3.1	0.6	-52.7*	0.0
CC1CCCN(C(=O)Cn2nnc(-c3ccc([N+](=O)[O-])cc3)n2)C1 (stereo unspecified)	-1.0	0.1	-0.4	-4.3	0.0
CCN1CCN(c2ccc(S(=O)(=O)N3CCOCC3)cc2NC(=O)c2ccccc2SC)CC1	-10.4	-4.7	3.8	4.4	-0.3
COc1cc(CNC2CCCC2)cc(Cl)c1OCc1ccc(F)cc1	-5.5	-6.2	32.3*	3.8	3.1
CCc1cccc(NC(=O)c2ccc(CNS(=O)(=O)c3ccc4c(c3)C(C)(C)C(=O)N4C)cc2)c1	-3.4	0.2	1.8	-4.5	0.4
O=C(CSc1ccc(-c2cccs2)nn1)Nc1cccc(F)c1	7.3	-7.8	20.1	-28.4	-0.2
Cc1ccc(-c2nnc(Nc3ccc(O)cc3)c3ccccc23)cc1S(=O)(=O)NCc1nc2ccccc2[nH]1	0.9	0.1	3.3	11.4	0.0
